Data taken from PubChem BioAssay AID1420 (Emory University Molecular Libraries Screening Center, 2008).
The whole screen tested about 1,100 compounds, of which about 65 (6%) were called active. No rule for the calls is given here. A selection follows. Results with a measured potency or affinity are listed apart.

The compounds below were run against Calpain-2 catalytic subunit (Sus scrofa) (UniProt P43367) (assay: pig calpain II inhibitor potency, dose response, biochemical, fluorogenic peptide substrate (AID 1420)). Conditions: purified calpain II, 30 min; series mostly up to 50 µM; percent of control activity: at the top concentration.
Sequence of Calpain-2 catalytic subunit (Sus scrofa) (P43367 whole entry, looked up): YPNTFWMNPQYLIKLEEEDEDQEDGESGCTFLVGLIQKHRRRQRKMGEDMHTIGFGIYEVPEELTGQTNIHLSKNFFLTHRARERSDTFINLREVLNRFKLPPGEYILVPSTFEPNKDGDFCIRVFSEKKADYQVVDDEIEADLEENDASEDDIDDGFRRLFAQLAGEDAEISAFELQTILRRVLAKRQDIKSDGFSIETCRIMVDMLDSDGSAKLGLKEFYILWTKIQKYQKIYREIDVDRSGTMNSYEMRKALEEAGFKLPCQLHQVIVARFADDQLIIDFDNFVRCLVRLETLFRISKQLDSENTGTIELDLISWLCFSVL

Percent of control activity, inactive:
O=C(NNC(=O)c1cc(OCC(F)(F)F)ccc1OCC(F)(F)F)c1cccc(C(F)(F)F)c1 119%, CN(C)c1cccc(C(=O)OCC(=O)Nc2ccccc2Cl)c1 126%, CCOC(=O)C(C)Oc1ccc(OCc2ccccc2)cc1 (stereo not drawn) 106%
